Assay results from publication PMC7862700, “An all-to-all approach to the identification of sequence-specific readers for epigenetic DNA modifications on cytosine”.

Assays:
Assay in all cases: DAPPL (digital affinity profiling via proximity ligation, sequencing); 10 mM Tris-HCl pH 7.5, 50 mM NaCl, 1 mM DTT, 4% glycerol, room temperature, 30 min; GST-TFs on glutathione beads, 16-mer random dsDNA library, 0.1% formaldehyde crosslink after washing; high values mean tight binding
Settings in all cases: protein: recombinant; tags: N-terminal GST; dsDNA, one strand shown
GABPA = target: T1, GABPA (Homo sapiens, UniProt Q06546 1-454)
T1 sequence: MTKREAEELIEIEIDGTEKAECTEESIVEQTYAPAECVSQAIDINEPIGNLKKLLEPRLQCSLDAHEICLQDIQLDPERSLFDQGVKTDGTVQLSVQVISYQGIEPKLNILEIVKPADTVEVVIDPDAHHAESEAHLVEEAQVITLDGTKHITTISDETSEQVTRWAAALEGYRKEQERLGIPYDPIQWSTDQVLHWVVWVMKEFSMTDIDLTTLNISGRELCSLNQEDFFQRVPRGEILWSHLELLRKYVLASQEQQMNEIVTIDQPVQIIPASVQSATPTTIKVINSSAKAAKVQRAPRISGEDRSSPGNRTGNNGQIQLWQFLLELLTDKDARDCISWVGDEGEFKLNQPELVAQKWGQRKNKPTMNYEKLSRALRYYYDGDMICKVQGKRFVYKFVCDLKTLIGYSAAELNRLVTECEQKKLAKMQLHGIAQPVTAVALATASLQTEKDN
Method in brief: (§1)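 Human transcription factors fused to GST were expressed in yeast, captured on glutathione beads, given DNA barcodes and pooled with a GST-only negative control. Pools were incubated with 200 nmole of a 16-mer random double-stranded DNA library in Tris/NaCl/DTT/glycerol buffer at room temperature for 30 min. They were then washed, crosslinked with 0.1% formaldehyde, proximity-ligated (BsaI/T4 ligase, 1 h, 37 °C), PCR-amplified and sequenced on an Illumina NextSeq500. Binding signal is each 6-mer's read frequency for a factor divided by its frequency for the GST control.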

ELF1 = ELF1 (Homo sapiens, UniProt P32519 1-619)
Chain of ELF1 (P32519 whole entry): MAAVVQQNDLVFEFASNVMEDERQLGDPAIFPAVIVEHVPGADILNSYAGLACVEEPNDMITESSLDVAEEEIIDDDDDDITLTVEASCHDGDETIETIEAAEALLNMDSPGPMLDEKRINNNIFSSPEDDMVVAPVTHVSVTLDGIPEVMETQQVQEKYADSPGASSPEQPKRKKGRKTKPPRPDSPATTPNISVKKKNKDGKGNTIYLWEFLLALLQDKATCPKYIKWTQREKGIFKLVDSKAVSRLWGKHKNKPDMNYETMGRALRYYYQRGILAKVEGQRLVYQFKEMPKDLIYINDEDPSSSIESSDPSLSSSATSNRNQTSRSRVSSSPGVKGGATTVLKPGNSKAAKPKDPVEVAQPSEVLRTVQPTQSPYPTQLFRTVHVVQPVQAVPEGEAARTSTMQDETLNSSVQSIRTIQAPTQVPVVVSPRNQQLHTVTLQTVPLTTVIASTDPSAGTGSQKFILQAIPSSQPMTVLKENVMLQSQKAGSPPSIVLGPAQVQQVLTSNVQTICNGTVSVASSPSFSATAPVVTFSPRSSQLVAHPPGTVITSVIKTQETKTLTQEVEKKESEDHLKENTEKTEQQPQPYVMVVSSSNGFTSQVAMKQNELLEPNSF
Method in brief: as §1

EHF = target: T2, EHF (Homo sapiens, UniProt Q9NZC4 1-300)
T2 sequence: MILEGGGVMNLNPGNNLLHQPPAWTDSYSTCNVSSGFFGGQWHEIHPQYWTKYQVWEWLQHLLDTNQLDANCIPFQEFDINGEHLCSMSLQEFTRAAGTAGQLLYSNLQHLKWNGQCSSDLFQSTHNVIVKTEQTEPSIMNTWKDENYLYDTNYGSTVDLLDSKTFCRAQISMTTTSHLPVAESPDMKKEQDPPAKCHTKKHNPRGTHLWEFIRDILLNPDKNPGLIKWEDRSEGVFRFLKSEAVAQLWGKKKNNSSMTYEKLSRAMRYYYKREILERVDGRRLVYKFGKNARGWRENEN
Method in brief: as §1

FEV = target: T3, FEV (Homo sapiens, UniProt Q99581 1-238)
T3 sequence: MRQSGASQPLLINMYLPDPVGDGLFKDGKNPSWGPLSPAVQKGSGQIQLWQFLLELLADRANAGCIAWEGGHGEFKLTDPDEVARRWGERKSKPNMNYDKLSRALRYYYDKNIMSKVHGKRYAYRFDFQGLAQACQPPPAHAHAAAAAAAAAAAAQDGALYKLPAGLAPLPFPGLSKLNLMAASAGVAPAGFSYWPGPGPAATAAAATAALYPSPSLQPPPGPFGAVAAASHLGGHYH
Method in brief: as §1

ETV5 = ETV5 (Homo sapiens, UniProt P41161 1-510)
Chain of ETV5 (P41161 whole entry): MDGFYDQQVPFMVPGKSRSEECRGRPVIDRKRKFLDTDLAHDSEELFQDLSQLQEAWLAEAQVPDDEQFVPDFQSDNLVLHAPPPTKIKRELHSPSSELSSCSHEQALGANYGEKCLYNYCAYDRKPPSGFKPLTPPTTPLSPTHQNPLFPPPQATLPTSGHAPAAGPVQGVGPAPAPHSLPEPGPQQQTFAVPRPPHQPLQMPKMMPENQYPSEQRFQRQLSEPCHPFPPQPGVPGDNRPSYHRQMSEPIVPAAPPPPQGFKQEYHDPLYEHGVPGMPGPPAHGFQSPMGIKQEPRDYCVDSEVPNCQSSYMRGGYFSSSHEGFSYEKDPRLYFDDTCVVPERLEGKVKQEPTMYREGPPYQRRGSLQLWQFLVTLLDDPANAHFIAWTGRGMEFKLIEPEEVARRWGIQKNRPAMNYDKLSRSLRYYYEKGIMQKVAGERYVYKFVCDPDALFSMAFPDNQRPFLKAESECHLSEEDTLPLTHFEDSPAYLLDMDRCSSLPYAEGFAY
Method in brief: as §1

ELK4 = target: T4, ELK4 (Homo sapiens, UniProt P28324-2 1-405)
T4 sequence: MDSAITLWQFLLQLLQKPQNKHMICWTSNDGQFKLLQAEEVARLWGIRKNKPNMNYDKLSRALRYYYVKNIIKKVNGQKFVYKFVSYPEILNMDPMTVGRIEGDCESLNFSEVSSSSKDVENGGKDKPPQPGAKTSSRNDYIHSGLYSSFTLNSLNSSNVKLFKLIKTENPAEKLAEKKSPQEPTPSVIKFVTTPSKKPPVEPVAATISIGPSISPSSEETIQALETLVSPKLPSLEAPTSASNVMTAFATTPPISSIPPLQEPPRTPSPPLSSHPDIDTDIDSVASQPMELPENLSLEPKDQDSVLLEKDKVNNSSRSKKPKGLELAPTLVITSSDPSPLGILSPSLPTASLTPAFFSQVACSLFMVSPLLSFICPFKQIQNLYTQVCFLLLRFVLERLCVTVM
Method in brief: as §1

ETV1 = ETV1 (Homo sapiens, UniProt P50549 1-477)
Chain of ETV1 (P50549 whole entry): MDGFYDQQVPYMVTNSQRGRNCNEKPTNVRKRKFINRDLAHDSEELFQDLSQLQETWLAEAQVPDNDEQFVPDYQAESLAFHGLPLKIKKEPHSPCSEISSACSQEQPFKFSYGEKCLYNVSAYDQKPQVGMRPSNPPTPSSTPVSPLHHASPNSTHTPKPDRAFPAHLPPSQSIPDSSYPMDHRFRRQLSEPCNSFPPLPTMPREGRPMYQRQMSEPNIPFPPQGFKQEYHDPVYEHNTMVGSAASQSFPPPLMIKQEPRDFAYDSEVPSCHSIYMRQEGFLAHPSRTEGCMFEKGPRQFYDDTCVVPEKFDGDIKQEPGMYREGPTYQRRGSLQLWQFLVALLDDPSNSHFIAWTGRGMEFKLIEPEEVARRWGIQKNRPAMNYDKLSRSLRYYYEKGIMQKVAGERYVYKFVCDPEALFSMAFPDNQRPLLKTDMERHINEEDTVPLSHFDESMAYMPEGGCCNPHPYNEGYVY
Method in brief: as §1

SPDEF = target: T5, SPDEF (Homo sapiens, UniProt O95238 1-335)
T5 sequence: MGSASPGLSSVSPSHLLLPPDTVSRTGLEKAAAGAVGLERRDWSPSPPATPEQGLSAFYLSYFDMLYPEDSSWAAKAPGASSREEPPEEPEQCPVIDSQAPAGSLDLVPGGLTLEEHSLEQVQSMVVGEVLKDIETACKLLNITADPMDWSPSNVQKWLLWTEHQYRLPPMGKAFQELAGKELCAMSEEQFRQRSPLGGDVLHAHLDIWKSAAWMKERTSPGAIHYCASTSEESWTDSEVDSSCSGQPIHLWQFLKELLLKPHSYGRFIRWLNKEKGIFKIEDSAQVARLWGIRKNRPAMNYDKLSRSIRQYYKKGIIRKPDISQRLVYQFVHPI
Method in brief: as §1

ETV7 = target: T6, ETV7 (Homo sapiens, UniProt Q9Y603 1-341)
T6 sequence: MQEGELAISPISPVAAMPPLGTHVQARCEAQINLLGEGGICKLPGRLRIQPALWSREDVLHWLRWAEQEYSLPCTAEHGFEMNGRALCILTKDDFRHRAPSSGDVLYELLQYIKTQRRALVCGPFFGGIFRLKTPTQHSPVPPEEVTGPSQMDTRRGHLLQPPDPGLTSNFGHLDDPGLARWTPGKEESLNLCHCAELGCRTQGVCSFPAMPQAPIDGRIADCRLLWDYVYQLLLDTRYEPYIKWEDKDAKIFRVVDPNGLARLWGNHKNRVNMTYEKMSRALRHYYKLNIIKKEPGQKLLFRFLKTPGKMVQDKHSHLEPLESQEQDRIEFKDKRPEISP
Method in brief: as §1

ETV6 = ETV6 (Homo sapiens, UniProt P41212 1-452)
Chain of ETV6 (P41212 whole entry): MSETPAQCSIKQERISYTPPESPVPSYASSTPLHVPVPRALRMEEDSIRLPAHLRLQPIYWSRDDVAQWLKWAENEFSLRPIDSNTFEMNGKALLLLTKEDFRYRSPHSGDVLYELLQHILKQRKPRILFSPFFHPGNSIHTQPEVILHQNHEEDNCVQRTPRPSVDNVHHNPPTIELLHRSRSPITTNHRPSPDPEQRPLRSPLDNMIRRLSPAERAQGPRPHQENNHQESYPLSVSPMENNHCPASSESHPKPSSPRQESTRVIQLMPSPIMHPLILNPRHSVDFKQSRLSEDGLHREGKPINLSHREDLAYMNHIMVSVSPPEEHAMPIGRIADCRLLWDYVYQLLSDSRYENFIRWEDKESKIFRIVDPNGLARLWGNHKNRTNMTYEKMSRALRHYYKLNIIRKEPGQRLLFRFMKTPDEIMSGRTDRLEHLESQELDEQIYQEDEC
Method in brief: as §1

Sequence: GGCTAA
- binding signal (GABPA): 1.01 fold enrichment (6-mer frequency, TF over GST control)
- binding signal (ELF1): 1.04 fold enrichment (6-mer frequency, TF over GST control)
- binding signal (EHF): 1.01 fold enrichment (6-mer frequency, TF over GST control)
- binding signal (FEV): 1.01 fold enrichment (6-mer frequency, TF over GST control)
- binding signal (ETV5): 1.01 fold enrichment (6-mer frequency, TF over GST control)
- binding signal (ELK4): 1.04 fold enrichment (6-mer frequency, TF over GST control)
- binding signal (ETV1): 1.03 fold enrichment (6-mer frequency, TF over GST control)
- binding signal (SPDEF): 1 fold enrichment (6-mer frequency, TF over GST control)
- binding signal (ETV7): 1 fold enrichment (6-mer frequency, TF over GST control)
- binding signal (ETV6): 1.04 fold enrichment (6-mer frequency, TF over GST control)
